Drawing on PubChem BioAssay AID504652 (National Center for Advancing Translational Sciences (NCATS), 2011), this text covers activity change, negative = inhibition for 57 compounds.

Screen size: about 360,000 compounds; about 11,000 (3.1%) were called active. No stated cut-off is given here; in the data, active means activity change below about -30%; inactive means the rest. The list comes from a sample in which actives are over-represented; it also holds similar structures and randomly drawn compounds.
On the % scale 0 is the no-effect control and ±100 the full control effect.

The target of this assay is D(1A) dopamine receptor (Homo sapiens) (UniProt P21728). Briefly: Antagonist of Human D 1 Dopamine Receptor: qHTS. As to conditions: HEK293 TREx D1 cells, calcium flux, dopamine EC80; at 10 µM; stronger effect = lower value. The method, boiled down: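 Inducible Hek293 Trex D1 cells (tetracycline, overnight, 30 C). Calcium dye 30–90 min RT. Antagonist mode: EC80 dopamine added after 180 s compound read.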
Chain of D(1A) dopamine receptor (Homo sapiens) (P21728 whole entry, looked up): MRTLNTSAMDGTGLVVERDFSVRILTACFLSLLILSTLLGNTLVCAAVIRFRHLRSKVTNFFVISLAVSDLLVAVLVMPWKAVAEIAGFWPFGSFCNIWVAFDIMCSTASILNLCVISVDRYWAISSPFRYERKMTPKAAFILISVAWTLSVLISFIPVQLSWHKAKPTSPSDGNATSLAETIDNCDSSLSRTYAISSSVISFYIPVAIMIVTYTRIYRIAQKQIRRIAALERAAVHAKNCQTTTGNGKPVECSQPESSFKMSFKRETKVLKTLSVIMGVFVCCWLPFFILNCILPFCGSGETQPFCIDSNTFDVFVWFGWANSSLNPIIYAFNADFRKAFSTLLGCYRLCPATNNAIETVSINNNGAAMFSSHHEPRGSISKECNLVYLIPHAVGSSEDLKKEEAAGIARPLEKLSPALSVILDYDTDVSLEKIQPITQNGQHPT
A general note: In qHTS, concentration-response curves come from the screen itself.
With `CCc1ccc(-n2nc(C)c3c(C)cc(=O)n(CC(=O)Nc4ccc(F)cc4C)c32)cc1`, the activity change, negative = inhibition was -6.21% (inactive).
To `CCn1c(Cc2ccc(OC)cc2)nnc1SCC(=O)Nc1ccc(N2CCOCC2)cc1` belongs 0.621% (inactive).
Regarding `CCC(=O)N1c2ccccc2CC1C(=O)N1CCN(c2cccc(OC)c2)CC1` (configuration not stated), the activity change, negative = inhibition is -5.92% (inactive).
To `CCOc1ccccc1/C=N/NC(=O)CNC(=O)COc1ccccc1` belongs -1.88% (inactive); to `Cc1nc2c(-c3ccc(F)cc3)c(C)nn2c(C)c1CCC(=O)NCc1ccco1`, -61.2% (active).
With `COc1cc(OC)cc(C(=O)Nc2ccc3nc(Nc4cccc(C(F)(F)F)c4)cc(C)c3c2)c1` the figure was -9.91% (inactive); with `COc1cc(-c2noc(-c3ccc(N4CCCC4)c([N+](=O)[O-])c3)n2)cc(OC)c1OC`, -3.41% (inactive); with `Cc1cc(C)cc(NC(=O)CSc2oc(-c3ccccc3)nc2S(=O)(=O)c2ccc(Cl)cc2)c1`, -12.1% (inactive).
With `N/C(=N\S(=O)(=O)c1ccc(Cl)cc1)N1CCOCC1` the figure was -7.63% (inactive).
Regarding `Cc1ccc(NS(=O)(=O)c2ccc(C(=O)NCCCN3CCOCC3)cc2)cc1`, the activity change, negative = inhibition is 26.5% (inactive).
To `NC(=O)NC(=O)C(OC(=O)CCNS(=O)(=O)c1ccccc1)c1ccccc1` (configuration not stated) belongs -53% (active).
With `CCOc1ccc(Nc2ncnc3scc(-c4ccc(OC)cc4)c23)cc1` the figure was 13.2% (inactive); with `CCOc1ccc(C(=O)Nc2ccc(S(=O)(=O)NCC3CCCO3)cc2)cc1OCC` (configuration not stated), -38.2% (active).
With `O=S(=O)(c1ccccc1)c1nc(-c2ccccc2)oc1NCCCN1CCOCC1` the figure was -15% (inactive).
Regarding `Cc1ccc(C(=O)N/C(=C\c2cn(C)c3ccccc23)C(=O)N2CCN(C)CC2)cc1`, the activity change, negative = inhibition is 10.2% (inactive).
With `Cc1ccccc1S(=O)(=O)N1[C@@H](c2cccc(Cl)c2)C(C(=O)O)=CC[C@H]1c1ccc(Cl)cc1` the figure was -39.7% (active).
To `Cc1ccc2oc(=O)c3cnn(CC(=O)NCc4ccccc4Cl)c3c2c1` belongs 1.96% (inactive); to `CCOc1ccc(C(NC(=O)c2cc(OC)c(OC)c(OC)c2)c2cc(Cl)c3cccnc3c2O)cc1` (configuration not stated), 1.85% (inactive); to `Cc1nc(-c2ccc(F)cc2)c(CC(=O)Nc2cccc(S(=O)(=O)N3CCOCC3)c2)s1`, 4.46% (inactive).
To `COC(=O)c1c(C)[nH]c(C(=O)NCCc2ccc(S(N)(=O)=O)cc2)c1C` belongs 2.29% (inactive); to `N#Cc1ccc(OCCN2C(=O)NC3(CCSC3)C2=O)cc1` (configuration not stated), -30.6% (active).
As to `COc1ccc(F)cc1S(=O)(=O)N1CCCCC1`, the activity change, negative = inhibition was 1.35% (inactive).
To `O=C(COC(=O)[C@H](Cc1ccccc1)NC(=O)c1cccs1)Nc1cc(F)ccc1F` belongs -9.37% (inactive).
To `O=[N+]([O-])c1cccc(S(=O)(=O)NCc2ccccn2)c1` belongs 8.53% (inactive).
To `CN(C)CCCn1c(SCCN2C(=O)c3ccccc3C2=O)nc2ccccc2c1=O` belongs -51.8% (active); to `CCN(CC)c1cc(NC2CCCCC2)c2c3c(onc13)-c1ccccc1C2=O`, 8.94% (inactive); to `Cc1ccccc1-n1c(=O)c2ccccc2n(Cc2ccc(F)cc2)c1=O`, 8.59% (inactive).
As to `Cc1cc(C)cc(NC(=O)CCCc2nc(-c3ccccc3Cl)no2)c1`, the activity change, negative = inhibition was 5.87% (inactive).
To `Cc1ccc2c(c1)-c1c(cnn1CC(=O)Nc1ccccc1C#N)CO2` belongs 23.7% (inactive).
With `CC(C)c1ccc(NC(=S)NC2CC3C=CC2C3)cc1` (configuration not stated) the figure was -34.1% (active); with `COc1ccc(CCNC(=O)c2ccccc2-c2ccccc2C(=O)O)cc1OC`, 0.57% (inactive).
For `Cc1ccc(-n2c3nc(=O)[nH]c(=O)c-3cc3c(Cl)cccc32)cc1`, the activity change, negative = inhibition was 7.04% (inactive).
With `CCOc1cccc(NC(=O)CSc2ncc(-c3ccc(Cl)cc3)[nH]2)c1` the figure was -2.12% (inactive).
With `CC(=O)Nc1ccc(NC(=O)C2CCCN(S(=O)(=O)c3ccc(Cl)cc3)C2)cc1` (configuration not stated) the figure was -19.3% (inactive); with `c1ccc(-n2ncc3c2ncn2c(C4CCCCC4)nnc32)cc1`, -30.2% (active).
To `CCN(CC)C(=O)C(=O)c1cn(CC(=O)NCc2ccc3c(c2)OCO3)c2ccccc12` belongs -3.14% (inactive).
On to `Cc1ccc(N=C2NC(=O)/C(=C/C=C/c3ccco3)S2)cc1C`, for which the activity change, negative = inhibition is -15.5% (inactive).
To `CCOC(=O)C1CCCN(CC(=O)Nc2cc(C)c3c(=O)oc4ccccc4c3n2)C1` (configuration not stated) belongs -9.54% (inactive).
With `CCCCNC(=O)CSc1nc2cc3c(cc2c(=O)n1CCCCCC(=O)NCc1ccc2c(c1)OCO2)OCO3` the figure was -9.04% (inactive).
Turning to `Cc1ccc(S(=O)(=O)NCc2nc3nc(C)cc(C)n3n2)cc1`, the activity change, negative = inhibition was -1.58% (inactive).
With `Cc1nc2ccc(S(=O)(=O)NC(C(=O)NCc3ccccc3Cl)C(C)C)cc2s1` (configuration not stated) the figure was 18.5% (inactive); with `COc1cccc(N2C(=O)CN(Cc3ccccc3)C2=S)c1`, 1.81% (inactive).
With `CC(=O)Nc1c2c(nn1-c1ccc(C)cc1C)CS(=O)C2` (configuration not stated) the figure was -34.5% (active); with `CCCCOc1ccc(Cn2c(=O)oc3ccc(C)cc32)cc1OC`, -3.29% (inactive).
To `COc1ccc(-c2cccc(NS(=O)(=O)c3cc(C)c(OC)c(C)c3C)c2)nn1` belongs -20.7% (inactive).
As to `CCN(CC)c1ccc(NC(=O)CN2C(=O)c3cccnc3Oc3ccc(Cl)cc32)c(C)c1`, the activity change, negative = inhibition was -6.59% (inactive).
With `CN(C)c1ccc(C=NCCc2ccc(S(N)(=O)=O)cc2)cc1` the figure was 0.508% (inactive); with `CCOc1ncccc1C(=O)NCCc1ccc(OC)cc1`, 8.92% (inactive).
With `COc1ccc(CC(=O)N2CC(=O)Nc3ccc(Br)cc3C2c2ccc(F)cc2)cc1OC` (configuration not stated) the figure was 1.32% (inactive); with `COc1cc(OC)c(NC(=O)c2nc(-c3ccncc3)no2)cc1Cl`, -32.7% (active).
To `Cn1nc(C(F)(F)F)c2cc(C(=O)N3CCOCC3)sc21` belongs 6.73% (inactive); to `O=C(CSc1ccccc1)Nc1cccc(S(=O)(=O)N2CCOCC2)c1`, -24.4% (inactive); to `CCOc1ccc(C2C(C(=O)Nc3ccc(Cl)cc3)=C(C)Nc3nc(C(F)(F)F)nn32)cc1` (configuration not stated), 10.7% (inactive).
For the compound `COc1ccc(CNC(=O)CCc2c(C)nn(-c3ccc(N4CCCC4)nn3)c2C)cc1`, the activity change, negative = inhibition is 8.22% (inactive).
As to `Cc1ccc(NC(=O)CN2CCc3ccccc3C2)cc1C`, the activity change, negative = inhibition is -59.1% (active).
To `CC(C)OCCCn1c(SCC(=O)c2ccccc2)nc2c(sc3ccccc32)c1=O` belongs 4.36% (inactive); to `Cc1cc(Cl)ccc1NC(=O)Cc1ccc(NC(=O)N2CCCCc3ccccc32)cc1`, -3.59% (inactive).
